# TDP1 block: blocks human tyrosyl-DNA phosphodiesterase 1; 350,000 tested, 0.28% active; AID 485290; recombinant TDP1, AlphaScreen DNA substrate cleavage; Potency, µM (highest dose often 130 µM), for inactives: at the top dose activity change, negative = inhibition, usual class: inhibitors; Q9NUW8; also: nearly all actives have a fitted effect of over 40% in size
# Target sequence (Q9NUW8 whole entry, looked up): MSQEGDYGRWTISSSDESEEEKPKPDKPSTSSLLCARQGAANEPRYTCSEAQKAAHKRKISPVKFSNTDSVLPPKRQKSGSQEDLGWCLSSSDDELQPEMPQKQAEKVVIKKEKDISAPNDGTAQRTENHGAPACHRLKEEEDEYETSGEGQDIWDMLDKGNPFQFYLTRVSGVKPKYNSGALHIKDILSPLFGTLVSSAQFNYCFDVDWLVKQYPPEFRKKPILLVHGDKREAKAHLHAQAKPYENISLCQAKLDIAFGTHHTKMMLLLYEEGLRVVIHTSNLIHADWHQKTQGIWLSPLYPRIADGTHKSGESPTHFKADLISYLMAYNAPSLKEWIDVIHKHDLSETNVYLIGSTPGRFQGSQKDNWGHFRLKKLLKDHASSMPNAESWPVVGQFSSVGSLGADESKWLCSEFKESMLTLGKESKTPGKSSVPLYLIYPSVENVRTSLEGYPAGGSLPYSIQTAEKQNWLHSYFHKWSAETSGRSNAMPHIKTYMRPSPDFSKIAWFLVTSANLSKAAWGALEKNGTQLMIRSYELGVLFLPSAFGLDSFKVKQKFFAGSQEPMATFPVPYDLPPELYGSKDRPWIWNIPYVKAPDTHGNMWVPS
#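 E. coli-derived human Tdp1, 1 nM final. Cpd preinc 15 min RT; substrate 15 nM final, 5 min RT; AS bead mix 10 ug/ml final, 10 min RT. Signal loss = tyrosine-FITC cleavage. No-enzyme wells = max signal.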
# TDP1 cell noCPT: qHTS for Inhibitors of human tyrosyl-DNA phosphodiesterase 1 (TDP1): qHTS in cells in absence of CPT; DT40 Tdp1-/- hTDP1 cells, no CPT, ATP luminescence, 48 h; Potency, µM (titrated, usually from 46.2 µM), without a hit: top-dose activity change, negative = growth inhibition, hits mostly inhibitors; 420,000 tested, 15% active; AID 686978, 2013; also: nearly all actives have a fitted effect of over 55% in size
#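 A cellular qHTS used chicken DT40 cells lacking endogenous Tdp1 but carrying stably transfected human TDP1. Compounds were applied without camptothecin, and cell growth kinetics were judged by ATP-dependent luminescence after ≥48 hr.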
# DT40 TDP1 CPT: growth inhibition of DT40 Tdp1-/-;hTDP1 cells with camptothecin (screen for TDP1 inhibitors) | chicken DT40 Tdp1-/-;hTDP1 cells + 20 nM CPT, ATP luminescence, 48 h | Potency, µM (doses to about 46.2 µM), inactives show at the highest dose activity change, negative = growth inhibition, usual class: inhibitors | 420,000 tested, 12% active; also: nearly all actives have a fitted effect of over 55% in size
#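 Cell growth measured by CellTiter-Glo luminescence after a minimum 48 h, 37 C compound exposure with 20 nM CPT in Tdp1-knockout DT40 cells stably expressing hTDP1, seeded 400/well; qHTS titration format.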
# RORg inh: blocks mouse ROR gamma transcriptional activity; P51450; Drosophila S2 Gal4-RORgamma UAS-luciferase reporter, 20 h; Potency, µM (top dose mostly 53.6 µM), without a hit: top-dose activity change, negative = inhibition, most hits filed as inhibitors; 310,000 tested, 5.4% active; AID 2551; also: nearly all actives have a fitted effect of over 60% in size
#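 Compounds are pin-transferred onto Drosophila Schneider cells expressing a copper-inducible Gal4–ROR gamma transactivation domain fusion. After 1 hr, copper sulfate is added to 700 uM final; luciferase is read 20 hr later.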
# Gal4-VP16 FLuc: Gal4-VP16 reporter inhibition counter-screen. Potency, µM (highest dose often 53.6 µM), for the others: at the highest dose activity, negative = inhibition, usual class: inhibitors. 310,000 tested, 3.5% active. Drosophila S2 Gal4-VP16 UAS-luciferase, luminescence, 20 h;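 also: Gal4-VP16 expression switched on by copper sulfate through the metallothionein promoter; nearly all actives have a fitted effect of over 50% in size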
# The depositor's hits bear a star; ? = inconclusive; / = no result shown; [ ] = dose if it differs, or a comment. Rows were chosen to be rich in hits. Some 19% of all compounds tested hit in one or more screens of this group. Calls follow the shape of the dose curve; as a rule, active = well fitted curve in the direction sought with a large enough effect; inconclusive = small, poorly fitted or top-dose-only effect, or another doubt; inactive = no such curve, though single readings can be large; an effect the other way counts as inactive or inconclusive. % is scaled to controls: 0 for no effect and ±100 for the full control effect; potency is read from the fitted curve at half-maximal effect.
SMILES,TDP1 block,TDP1 cell noCPT,DT40 TDP1 CPT,RORg inh,Gal4-VP16 FLuc
COC(=O)[C@]12CCCCC=C1N(CCc1ccc(OC)c(OC)c1)C(=O)[C@H](CC(=O)NCc1ccc(C)o1)C2,/,?,16µM*,/,/
CC(=O)c1ccc(NS(=O)(=O)c2cc(-c3cnc(C4CC4)o3)ccc2C)cc1,0%,?,13µM*,11%,10%
O=C(NC1CC1)c1ccc2nc([C@H]3C[C@H](O)[C@@H](CO)O3)[nH]c2c1,/,-3%,-1%,/,/
CC/C(=N\NC(=O)c1csc(C)c1C)c1cccs1,3%,-14%,-23%,-44%,-15%
O=C(c1ccncc1)N1CCC2(CC1)CN(c1ccccc1)C2,/,?,16µM*,0%,12%
COc1ccccc1NS(=O)(=O)c1cccc(NC(=O)c2nc3nc(C)cc(C)n3n2)c1,2%,13µM*,23µM*,5%,-10%
COc1ccc(-c2coc3c(CN4CCCCC4C)c(O)ccc3c2=O)cc1 (stereo not given),/,18µM*,6.5µM*,5%,0%
C/C(=N/NC(=O)NC12CC3CC(CC(C3)C1)C2)c1ccccc1,/,?,-1%,-6%,1%
COC(=O)C(Cc1ccc(OC(=O)c2ccccc2Cl)cc1)N1Cc2ccccc2C1=O (stereo not given),5%,?,?,-45%,-4%
COc1ccc(N=C2SCC(c3ccccc3)=NN2C)cc1,6%,?,?,39%,22%
CC(C(=O)N1CCN(C(=O)c2ccco2)CC1)N1C(=O)NC2(CCCCC2C)C1=O (stereo not given),0%,16%,-6%,/,/
CCc1nnc(NC(=O)CSc2nc3c(c(=O)n2C)SC(C)C3)s1 (stereo not given),3%,21µM*,?,9%,-9%
CN1/C(=C/C=C(/C#N)C(N)=O)C(C)(C)c2ccccc21,2%,3.3µM*,2.6µM*,24%,-1%
Cc1ccc(S(=O)(=O)CCC(=O)OCC(=O)NCc2ccc(F)cc2)cc1,/,-11%,-5%,/,/
Cc1c(Br)cc(C(=O)NC2CCCCC2)c(C)c1C,-1%,-29%,?,-1%,1%
CCN(Cc1ccc(OC)c(F)c1)C(=O)CCl,5%,4.1µM*,4.1µM*,-30%,-12%
O=c1[nH]nc(SCCS(=O)(=O)c2ccc(F)cc2)n1-c1ccccc1,3%,?,29µM*,2%,-11%
Nc1nc(=S)[nH]c2c1C1(CCCCC1)Cc1ccccc1-2,3%,?,?,2.2µM*,4µM*
Cc1cc(C)c(C(=O)Nc2ccc(S(=O)(=O)Nc3ccccn3)cc2)c(C)c1,1%,-3%,5%,-3%,0%
C=CCNC(=S)N/N=C/c1ccc(C(F)(F)F)cc1,6%,?,?,0.71µM*,2.8µM*
CCCCc1nnc2c(N(C)S(=O)(=O)c3ccc(C)cc3)nc3ccccc3n12,5%,?,-27%,19%,-2%
O=c1c2ccccc2nc(SCCN2CCCCC2)n1CCc1ccccc1,3%,21µM*,?,1%,7%
COc1ccccc1CCNC(=O)c1cc(-c2ccccn2)nc2ccc(Br)cc12,5%,/,/,-1%,-5%
CCN(CC)CCSc1nc2ccccc2n1Cc1ccccc1,9%,16µM*,?,-27%,-3%
COc1ccc(OC)c(NC(=O)C(C)SCc2nc3sc(C)c(C)c3c(=O)[nH]2)c1 (stereo not given),1%[56.1 µM],?,?,/,/
CC(C)C[C@H]1CN([C@@H](Cc2ccc(O)cc2)CN2CCC[C@H]2CN2C(=O)C(=O)NC[C@@H]2Cc2ccccc2)C(=O)C(=O)N1CC1CCCCC1,/,21µM*,?,/,/
Cc1ccccc1Nc1c(-c2ccc(Cl)s2)nc2ccccn12,1%,?,-5%,/,/
O=C(Nc1ccc(C(F)(F)F)cc1)N1CCN(c2ccnc3cc(Cl)ccc23)CC1,5%,16µM*,23µM*,3%,-8%
O=C(Cn1c2ccccc2c(=O)c2ccccc21)N/N=C/c1cc([N+](=O)[O-])ccc1N1CCCCC1,1%,?,?,1%,-12%
